Consider 48 sequences from the supplement of paper PMC11417369.

± gives the standard deviation of the averaged measurements. The full ranking holds about 25,000 sequences; the median of “ln(normalized median fluorescence intensity)” is about 7.9, and the highest 2% start at about 11. The sample holds the highest values, similar sequences and a random draw of the others, so the mix is not that of the screen.

The assay relates to PfAP2-I AP2 domain 3 (GST-tagged). Description: gcPBM binding intensity (ln(normalized median fluorescence intensity)); higher = stronger DNA binding. In short, it runs like this:
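For binding intensity, the highest Masliner-normalised natural-log median intensity across replicate spots of either probe orientation was taken. Protein bound to the array was stained with Alexa488 anti-GST antibody and scanned at 488 nm. The protein, GST-tagged P. falciparum DNA-binding domains from E. coli at about 25 μg on average, had been applied for 1 h to an Agilent 4 × 180k array of primer-extended double-stranded 36-bp intergenic genomic probes and negative controls.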
On to “TTTTTGTAAAATAAACGTACAAAACAATTGTTCATT [XGTACX_site6537]”, for which the “gcPBM binding intensity (ln)” value was 7.82 ± 0.4.

Consider “ATAAAAAGAAATCCAATACACACCTTCAAAATGGGT [CACACA_site1622]”, for which the “gcPBM binding intensity (ln)” value turned out to be 7.71 ± 0.72.

As to “ATATTTTATTTTAATACACACAAGTTATATAACCAC [CACACA_site6508]”, the “gcPBM binding intensity (ln)” value was found to be 8.19 ± 0.48.

In the case of “AAGGAATATGTATATACACACAGGTACATATATATA [CACACA_site441]”, the “gcPBM binding intensity (ln)” value worked out at 8.16 ± 0.71.

Consider “ATATATATATATTTTACACACAATGGAGAAAAAAAT [CACACA_site644]”, for which the “gcPBM binding intensity (ln)” value came to 9.01 ± 0.092.

For the sequence “TTTTTTTCTCACAATCGTACATAAATACATATATAT [XGTACX_site3150]”, the “gcPBM binding intensity (ln)” value worked out at 8.12 ± 0.54.

For the sequence “GTATATTTTATTTTATGTACATATTCATTTTTTATT [XGTACX_site561]”, the “gcPBM binding intensity (ln)” value worked out at 8.3 ± 0.4.

With “TATATTATTTATTTTTGTACATATTATGAATGAATA [XGTACX_site3971]”, the “gcPBM binding intensity (ln)” value turned out to be 7.73 ± 0.33.

On to TAATAAATGTTATTAGTGCATAATAGATAATATATT, for which the “gcPBM binding intensity (ln)” value came out at 10.8 ± 0.64.

For the sequence CTCATTTTGTTAATGGTGCAAAAAAAAAAAAAAAAA, the “gcPBM binding intensity (ln)” value came out at 11.1 ± 0.73.

For the sequence “ATATATTTATTAAGGTGTACAAAAATTATGTTGCAT [XGTACX_site7546]”, the “gcPBM binding intensity (ln)” value is 8.26 ± 0.35.

For “ATATAATATTTTAGAGTGCACCGATAACAATAAATA [GTGCAC_site9754]”, the “gcPBM binding intensity (ln)” value is 10.4 ± 0.17.

For “TAAACAAATAAATATTGTACATTTTTTCCTTTTAAT [XGTACX_site5594]”, the “gcPBM binding intensity (ln)” value was 7.38 ± 0.39.

Turning to “ATTATATACATATATGCACACAAAAAAATATATATT [CACACA_site8508]”, the “gcPBM binding intensity (ln)” value is 9.04 ± 0.12.

With “TATCTTTTTACAATAGTGCATATGTTATCATTAATA [GTGCAC_site9489]”, the “gcPBM binding intensity (ln)” value stood at 9.54 ± 0.18.

Turning to “AGGATATATAATTAAGTGCATTAATTCAAAATAAAA [GTGCAC_site9702]”, the “gcPBM binding intensity (ln)” value is 11.5 ± 0.54.

As to AAAATTATTTAGTAAGTGCAAAAAAAAAAAAAAAAA, the “gcPBM binding intensity (ln)” value was determined as 10.1 ± 0.23.

“TTTATATATTTTGTCGTGCACATTTGGAAAATTACA [GTGCAC_site9776]”: the “gcPBM binding intensity (ln)” value is 10.8 ± 0.16.

Consider “CCATGATTATTAGATTGTACATAACATACAAATTGA [XGTACX_site314]”, for which the “gcPBM binding intensity (ln)” value stood at 7.68 ± 0.45.

Take “GTATTTAGATGATTAACACACATATGTGTATTAATA [CACACA_site6733]”: the “gcPBM binding intensity (ln)” value was found to be 7.92 ± 0.41.

As for “CATTTGCACCCGCACACACACATAAAAAGAAAAATA [CACACA_site4350]”, the “gcPBM binding intensity (ln)” value was found to be 10.7 ± 0.8.

With “AATAAAATAAATATATGTACATATATATAACCATTA [XGTACX_site5549]”, the “gcPBM binding intensity (ln)” value was determined as 7.59 ± 0.38.

Consider “ATATTACACATATATGCACACATTGTAGTTATTTAT [CACACA_site8843]”, for which the “gcPBM binding intensity (ln)” value was found to be 9.34 ± 0.26.

Consider “ATTTATATTACCCTTGCATGTAGGTGCAATTTTTTT [TGCATGCA_site757]”, for which the “gcPBM binding intensity (ln)” value amounted to 10.64 ± 0.085.

As for “ATATATTTATAATAGGTGCATATGTTTTATTTTTCC [GTGCAC_site9849]”, the “gcPBM binding intensity (ln)” value turned out to be 10.1 ± 0.5.

On to “CCCATGCATTTTTGCACACACATATATTTATAAATA [CACACA_site6785]”, for which the “gcPBM binding intensity (ln)” value amounted to 9.75 ± 0.17.

For the sequence “TATAATAAATCAAATGCACACACACTAATAAAAAAA [CACACA_site7937]”, the “gcPBM binding intensity (ln)” value was determined as 9.15 ± 0.11.

With “ATATATATATCAACAACACACGATTAACTAAAAAAA [CACACA_site302]”, the “gcPBM binding intensity (ln)” value worked out at 8.8 ± 0.19.

Take “ATATTATAATTGAAGGTGCAAAATGTAATATAGATA [GTGCAC_site9661]”: the “gcPBM binding intensity (ln)” value turned out to be 10.9 ± 0.49.

On to “TATGTTTGTGTATATATTTATTTTTATGTAATTATA [GTGCAC_negctrl_site219]”, for which the “gcPBM binding intensity (ln)” value came to 7.75 ± 0.45.

“TTAAAAAAATATTGAAGTACACACATTATAAACTTT [XGTACX_site3548]”: the “gcPBM binding intensity (ln)” value was 7.89 ± 0.38.

In the case of “GATATAATGTGTTTGGTATTCTTGATAGATAGTTTT [CACACA_negctrl_site1711]”, the “gcPBM binding intensity (ln)” value stood at 7.7 ± 0.47.

Regarding “GCATGCACGGAAAAAAGTACATATATAAATTTGGTT [XGTACX_site3393]”, the “gcPBM binding intensity (ln)” value came out at 8.2 ± 0.52.

As to “TATTCCTATATAAAGACACACATATGTAACTACGAT [CACACA_site4139]”, the “gcPBM binding intensity (ln)” value was found to be 7.68 ± 0.59.

For the sequence “TGCTTATATATACGTGCACACATATATATAAGATAT [CACACA_site8516]”, the “gcPBM binding intensity (ln)” value came out at 10.9 ± 0.11.

Take “AAATATATATATAGTTGTACATATATCGTATATATT [XGTACX_site7867]”: the “gcPBM binding intensity (ln)” value was found to be 7.57 ± 0.45.

Regarding “AGGAAATTTTTTTTTTTTTTTTTTTTTTTTTTTTAC [TGCATGCA_negctrl_site170]”, the “gcPBM binding intensity (ln)” value amounted to 7.5 ± 0.56.

Turning to “TATGTATATATTTACGCATGCTACTCTATTTTGAGA [TGCATGCA_site990]”, the “gcPBM binding intensity (ln)” value turned out to be 7.64 ± 0.48.

“AATTTATAAGAATAAAGTACTAAAGATACAACTTTA [XGTACX_site7153]”: the “gcPBM binding intensity (ln)” value worked out at 7.53 ± 0.4.

For “ATATATTACAAATGGAGTACTAAAAATATTCTATAT [XGTACX_site6669]”, the “gcPBM binding intensity (ln)” value is 8.02 ± 0.38.

Consider “ACAAGACAGATATATACACACATACATACATACATA [CACACA_site7472]”, for which the “gcPBM binding intensity (ln)” value turned out to be 8.12 ± 0.64.

For “TTTTTGTGCATTGATTGTACTTTCTAGGATTATTAA [XGTACX_site7070]”, the “gcPBM binding intensity (ln)” value came out at 10.16 ± 0.049.

Take “CCATATCTTTTTTGCACACACTACAATAAAACAAAA [CACACA_site4995]”: the “gcPBM binding intensity (ln)” value is 9.95 ± 0.2.

On to TTTATTTATGTGTGGGTGCATATACGTATGATGTAT, for which the “gcPBM binding intensity (ln)” value is 11 ± 0.72.

For “ATGTATATTTTTATGTGTACGTAATAAAACATAATA [XGTACX_site7777]”, the “gcPBM binding intensity (ln)” value stood at 8.33 ± 0.27.

Turning to “TATAAATCTATAAATGCACACAAGGGAAGAAAAACG [CACACA_site2965]”, the “gcPBM binding intensity (ln)” value is 9.46 ± 0.26.

Regarding “ATTACAATATATACGTGTACATATTACCACCGCTAC [XGTACX_site2308]”, the “gcPBM binding intensity (ln)” value was determined as 8.46 ± 0.7.

“ATGGATTATACGTGCACACATATATACAAATAAATA [CACACA_site640]”: the “gcPBM binding intensity (ln)” value was 11.19 ± 0.035.
